# Measured values published in the supplement of paper PMC11417369.
# ± gives the standard deviation of the averaged measurements. In all, about 25,000 sequences were measured (“ln(normalized median fluorescence intensity)”: median about 7.9, highest 2% from about 11 on). What follows is part of a selection rich in the highest values, with near analogues and random picks from the rest.
# System: PfAP2-I AP2 domain 3 (GST-tagged)
# Test: gcPBM binding intensity (ln(normalized median fluorescence intensity)); higher = stronger DNA binding
# Method in brief: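 Binding of GST-tagged P. falciparum DNA-binding domains, expressed in E. coli and used at about 25 μg on average, was carried out for 1 h in 1× PBS containing 1% milk, 0.2 mg/ml BSA, 0.5% salmon testes DNA and 0.03% Triton X-100. The target was an Agilent 4 × 180k array of primer-extended double-stranded 36-bp intergenic genomic probes plus negative controls, read with Alexa488 anti-GST antibody at 488 nm. Binding intensity is the highest Masliner-normalised natural-log median intensity across replicate spots of either probe orientation.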
row,Sequence,gcPBM binding intensity (ln)
1,ACCCATTTTAATTTAGTGCACATTTTACCTTTATAC,11.4 ± 0.35
2,CTATTTCAATTTAGTGCACACATTTTAATTTATAAG [CACACA_site2040],11.4 ± 0.49
3,GTTAATATTTTTGGGGGTACTTAAAAAAAAAAAAAA [XGTACX_site1477],9.29 ± 0.26
4,TCACCATATAAACGTGCACACTACAAAAATATATAA [CACACA_site5413],11 ± 0.24
5,TCTTTTACAAAAGCTATAACATTCACCACATTATAA [GTGCAC_negctrl_site133],7.68 ± 0.65
6,AAATTATAATATAATACACACATAAAAAAAAAATCA [CACACA_site3634],7.76 ± 0.45
7,AGAAAGGATATAAGCGTAGCTATATCATAAAAAATG [GTGCAC_negctrl_site332],7.58 ± 0.74
8,TCTTTTTTGAACTAGCGTACATGAAAATATTTATAG [XGTACX_site7359],7.83 ± 0.28
9,CATTTTATTTTCTTTGTGCACAAAAATATTTTTTCT,11.13 ± 0.092
10,AAATAAAAAAGTAGTACACACTTCACGATATTTTTT [CACACA_site6015],7.89 ± 0.43
11,AAATTTATTATATATACATGCAATCATAAATAATGT [TGCATGCA_site539],7.68 ± 0.48
12,GTATTTCTTTAATATACACACACCAAAACAAAAAAA [CACACA_site579],8.13 ± 0.49
13,TAATAATTTATAATAGTGCATTTGATTTTAAAAATA,9.81 ± 0.51
14,CATTAACAAATAAATGCACACATATATATAAATAAT [CACACA_site7892],9.51 ± 0.35
15,TTTATAGTTTTTAATAGTACACATATTTTTAAGTAT [XGTACX_site5498],7.89 ± 0.2
16,AAAGAATTATATAAGGTGCACGAATGTTTCTTTAAT,10.96 ± 0.035
17,AATTTAAAGTTTTTTTTTTTTTTTTTTTTTTTTTTG [CACACA_negctrl_site1082],7.39 ± 0.31
18,AGAATTAAAATAAAGGTGCATTTTTTTGTTTCATGT,9.94 ± 0.23
19,GTATTCATGCTAAAGGTGCAATAATTTTTATAATAA [GTGCAC_site9603],11.5 ± 0.61
20,ATTCTTAAAAAATAAGTGCAAAATAATTAAATAAAT,10.23 ± 0.014
21,TTACATACAATTGGTGTGCACATATATATATATATA,10.29 ± 0.049
22,GTTATATTTAAAATAGTGCAATAAAAATAATAATAT,11.4 ± 0.67
23,GCAAGGTCCACACTGGTGCATTAAAAATAAAATATA [GTGCAC_site9956],11.6 ± 0.41
24,ATTTAATATCACAATATATTTTTTACCCTTATCAGC [CACACA_negctrl_site491],7.59 ± 0.76
25,ATATATTACAAATGGAGTACTAAAAATATTCTATAT [XGTACX_site6669],8.02 ± 0.38

row,Sequence,gcPBM binding intensity (ln)
1,TATTTTTATTATATGGTGCATATATACATACATATA,10.7 ± 0.79
2,TATTGACATATATTAGTGCAATAATGAAATCAAGTA,10.9 ± 0.43
3,AATATTTATAAATTTACACACACACCGGTGAACATA [CACACA_site8579],7.79 ± 0.57
4,ACAAATTGTTAAAGGTGTACAATACATATATAAGAA [XGTACX_site4906],8.46 ± 0.56
5,GCACATATGAATATAATACACACTTGTATTATTAAT [CACACA_site1841],8.1 ± 0.52
6,TTATAAAAGACAAAAGTGCATATATACATATGTATA,9.49 ± 0.21
7,AAAATTATAATAATATGTACTTAAAAAATTTATATA [XGTACX_site632],7.54 ± 0.2
8,ATATATATATATATATGTACATACATACAATCATAT [XGTACX_site6410],9.38 ± 0.54
9,TATTTGTATAAATAAAAATAATATATATCAAATAAC [CACACA_negctrl_site218],7.57 ± 0.55
10,TTTTTTATTTTGTGCACACACATAAAAATATAAATA [CACACA_site6497],11.01 ± 0.042
11,ATATATATAATATAGGTGCACTACTTATTTAAAAAA,11.6 ± 0.2
12,TATTTTATTTGTATATTCATTTGTATAATATAAATA [TGCATGCA_negctrl_site267],7.37 ± 0.55
13,TTAAAGCACCCATGCACACACACAAAGGAAAAGAAA [CACACA_site233],11.1 ± 0.93
14,TATATATATATATGTGCACACATAATAAAAAAAAAA [CACACA_site3830],10.55 ± 0.035
15,AGAAACCTTGTTAGTTAGCATATATATATATATATA [CACACA_negctrl_site372],9.46 ± 0.46
16,TTTTAGTTAATTCATGCATGTAAAGTTTTATTTATA [TGCATGCA_site252],7.72 ± 0.54
17,TTTAAATTTTAATATGCACACAAAATGTTATATTAA [CACACA_site8015],9.06 ± 0.13
18,TATATATATATATATGTGCACATTTTATTAAAATGT,9.87 ± 0.15
19,ATTAATTAAAATAGTTGTACAATCAAAAAAACAAAA [XGTACX_site7660],8.15 ± 0.64
20,TATTATAATAAAATATGTACACACATACACACATAT [XGTACX_site2360],7.98 ± 0.41
21,TTAAATATATGTAATACGCACACTTAATATTTTGAG [CACACA_site4170],8.18 ± 0.35
22,GAATAAATATTAAATGTGCACTTGAATAGATGTAAA,10.1 ± 0.16
23,TATATATATATTTTTTGTACATATTATATAATATAC [XGTACX_site5187],9.025 ± 0.064
24,AAAATATAATATAATGCACACATAAAACAAAAAAAA [CACACA_site8989],10.7 ± 0.67
